Dicer inh: inhibitors of human Dicer processing of pre-microRNA; Q9UPY3; cat-ELCCA pre-miR-21 Dicer processing, chemiluminescence; hits give high values; z-score at 25 µM; hit rate 6% among 47,000; AID 1347074; in the data active = z-score above about 3, passing the limit was not always enough;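 also: higher signal means more uncleaved substrate so more Dicer inhibition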
Large screens that a line does not name were inactive. The sample as a whole holds a higher share of hits than the screen did.

OC(CN1CCC(O)(c2ccc(Cl)cc2)CC1)c1ccccc1 (stereo not given)	none
COC(=O)C1=C(C)N(c2ccc(F)cc2)CC1=O	Dicer inh 3.2
Cc1cc2nc(C(F)(F)F)cc(C)n2n1	none
CC(=O)O[C@H]1[C@H](OC(C)=O)[C@H](OC(C)=O)CO[C@@H]1c1nc2ccccc2s1	none
COC(=O)c1sc(SC)c(C(C)=O)c1C	none
O=C1CCC/C(=N\Nc2ccccc2)C1	none
CSC(SC)=C(C#N)C(=O)c1ccoc1C	none
Cc1ccc(-c2nc(C#N)c(NCCCN3CCOCC3)o2)cc1	none
Cc1ccc2[nH]c3c(N4CCCCC4)ncnc3c2c1	none
CS(=O)(=NS(=O)(=O)c1ccc(Cl)s1)c1ccc(Cl)cc1 (stereo not given)	none
COc1ccc(Cn2c(=O)oc3ccccc32)cc1OC	none
O=C(CCc1ccccc1)NNc1ccc(F)cc1F	none
O=C(CSc1nc(-c2ccccc2)cn1-c1ccccc1)NC(=O)Nc1ccccc1	Dicer inh 3.4
O=C(c1cccc(C(F)(F)F)c1)N1CCc2sccc2C1c1ccc(OC(F)(F)F)cc1 (stereo not given)	none
O=C(C1CC1)N1c2ccccc2Sc2ccccc21	none
CCOc1cc(C2NC(C(=O)O)CS2)ccc1OCc1ccc(F)cc1 (stereo not given)	none
O=C(Nc1nc2ccsc2c(=O)s1)c1ccco1	none
CCCN(c1nc(C)cc(OC)n1)S(=O)(=O)c1ccccc1Cl	Dicer inh 6.1
COC(=O)CSc1cc(C)nc2ccccc12	none
Cc1nc(C(F)(F)F)ccc1C(=O)N1CCSCC1	none
COc1cc(C(=O)NNS(=O)(=O)c2ccccc2C)c(-n2c(C)ccc2C)cc1OC	none
Cc1cc(C)nc(N2N=C(C(C)C)CC2=O)n1	none
Oc1ccc2ccccc2c1CN1CCN(c2ccc(F)cc2)CC1	none
COc1ccc(C2c3c(oc4ccccc4c3=O)C(=O)N2c2nc(C)c(C)s2)cc1OC (stereo not given)	none
CN(C)CCCN1C(=O)C(=O)/C(=C(/O)c2ccc(Cl)cc2)C1c1ccc(F)cc1 (stereo not given)	none
COC(=O)C1=C(C)NC2=C(C(=O)CC(c3ccc(OC)c(OC)c3)C2)C1c1ccccc1OC(C)C (stereo not given)	none
Cc1cc(Br)c(NC(=S)NNc2ccccc2)c(Br)c1	none
S=C(NN=C1CCCC1)NC1CC2C=CC1C2 (stereo not given)	none
CCOC(=O)c1c(SC)nc2c(Cl)cccc2c1N(C)CCO	none
CCOc1ccc(NC(=S)Nc2cc(-c3cccs3)[nH]n2)cc1	none
CN(C)NC(=S)Nc1cccc(Cl)c1Cl	none
O=C(NC1CCCC1)C1c2ccccc2Oc2ccccc21	Dicer inh 4.3
O=C(NCCCN1CCN(Cc2ccccc2)CC1)c1cn2cc(C(F)(F)F)cc(Cl)c2n1	none
Cc1ccc2c(c1)C1C=CCC1C(c1ccccc1Cl)N2 (stereo not given)	Dicer inh 4.1
COc1ccc(Nc2c(Cl)cc(OC)cc2Cl)cc1	none
O=C1CC(Sc2ncn[nH]2)C(=O)N1c1ccc(-c2ccccc2)cc1 (stereo not given)	none
CCc1ccc2nc3c(cc2c1)c(=O)n(C)c(=O)n3C	none
COc1ccc(/C=C(\C#N)c2ccc([N+](=O)[O-])cc2)cc1[N+](=O)[O-]	Dicer inh 3.5
CC1CCc2c(sc3nnn(CC(=O)Nc4ccc(Br)cc4)c(=O)c23)C1 (stereo not given)	none
COC(=O)c1sc2ccccc2c1Cl	none
CCCSc1nc(N2CCCC2)c2c(c1C#N)CC(C)(C)OC2	Dicer inh 3.6
OC1(c2ccccc2)CCC2C1CCC2(O)c1ccccc1 (stereo not given)	none
O=C1CC(c2cccc(Cl)c2)Cc2c1cnc1[nH]n(-c3ccccc3)c(=O)c21 (stereo not given)	none
Nc1ccccc1N1C(=O)c2cccc3cccc(c23)C1=O	none
O=C(CCC(C(=O)O)N1C(=O)c2ccccc2C1=O)Nc1ccc2c(c1)COCO2 (stereo not given)	none
CC1(C)C2CC[C@](C)(C2)C1NC(=O)c1cccc(C(F)(F)F)c1 (stereo not given in full)	none
O=C(Cn1c(=O)oc2ccccc21)Nc1nnc(SCc2ccccc2)s1	Dicer inh 3
CCOC(=O)C(=CNc1cccc(F)c1C#N)C(=O)OCC	none
Cc1cc(C)c(S(=O)(=O)N(C(=O)c2cccnc2)c2ccc3oc(=O)sc3c2)cc1C	Dicer inh 11
O=C(CSc1nc2ccccc2nc1N1CCCC1)NCC1CCCO1 (stereo not given)	none

Bioassay records deposited in PubChem by Center for Chemical Genomics, University of Michigan.
